DRD3 agonist: activates the human D3 dopamine receptor | AID 652048 | P35462 | 0.58% of 410,000 active | D3R DiscoveRx beta-arrestin cells, luminescence, 90 min | max activation, %; in the data active = max activation above about 30%
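Agonist-mode cell screen: cells plated at 1500/well and incubated overnight at 37 °C, then exposed to library compounds for 90 min at 37 °C. Detection reagent was added for 30–60 min at room temperature, and luminescence was read.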
LDHA inh: LDHA (human) enzyme inhibition; purified LDHA, NADH/diaphorase-resazurin fluorescence; active compounds read low; activity change, % (values are at about 110 or 230 µM); 0.15% of 480,000 active; AID 1347041; P00338; in the data active = activity change below about -30%; inconclusive = mostly about -25% to -30%
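Human LDH5 at 2 nM final in Tris HCl pH 7.4 with 0.06 mM NADH and 0.2 mM pyruvate, reacted 5 minutes at room temperature. Remaining NADH coupled via diaphorase/resazurin; resorufin fluorescence read at 0 and 20 minutes, normalized to enzyme-free and DMSO wells.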
PI5P4Ka inh: PI5P4K alpha (human) kinase inhibition. max response, %. PI5P4Kalpha enzyme, ADP-Glo luminescence, 60 min; active compounds read low. P48426. 1.2% of 330,000 active; active = max response of -50% or lower; inconclusive = between -30% and -50%; inactive = -30% or higher; note: value at the top dose of about 77 µM
Target sequence (P48426 whole entry, looked up): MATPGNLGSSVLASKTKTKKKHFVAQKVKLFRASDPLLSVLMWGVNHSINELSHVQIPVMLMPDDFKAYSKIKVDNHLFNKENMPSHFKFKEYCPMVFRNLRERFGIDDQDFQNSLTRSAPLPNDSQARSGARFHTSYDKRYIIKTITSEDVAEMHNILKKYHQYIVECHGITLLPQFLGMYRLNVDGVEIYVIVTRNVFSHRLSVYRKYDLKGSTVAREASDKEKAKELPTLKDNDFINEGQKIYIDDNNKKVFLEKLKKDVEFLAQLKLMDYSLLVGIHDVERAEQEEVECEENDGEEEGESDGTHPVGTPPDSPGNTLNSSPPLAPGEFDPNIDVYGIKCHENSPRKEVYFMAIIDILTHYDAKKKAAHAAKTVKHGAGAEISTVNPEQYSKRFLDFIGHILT
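Quantitative HTS of the MLSMR library against PI5P4Kalpha with substrate. ATP added last at 5 microM final; room temperature, 60 minutes. Remaining ATP depleted, ADP converted and read as luminescence.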
PI4K2A inh: inhibitors of human PI4K2A; Q9BTU6; purified PI4K2A, ADP-Glo luminescence, 1 h; active compounds read low; activity change, negative = inhibition, % at 76.9 µM; 0.13% of 420,000 active; in the data active = activity change below about -50%; inconclusive = mostly about -30% to -49%
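In this quantitative HTS, ADP production by PI4K2A was quantified luminescently after 1 h at ambient temperature; 100 microM adenosine served as plate-quality control.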
D3 antag: D3 dopamine receptor (human) antagonism | AID 652054 | max response, negative = inhibition, % | 2.5% of 360,000 active | P35462 | D3R cells, DiscoveRx beta-arrestin luminescence, antagonist mode; active compounds read low; in the data active = max response below about -50%; inconclusive = no clear call, values can overlap the other calls
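Cells plated overnight at 1500 cells/well, then exposed to library compounds with dopamine controls for 90 minutes at 37 degrees C. DiscoveRx reagent added for 30–60 minutes at room temperature; luminescence read, quantitative HTS format.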
A number is an active result; . = inactive; ? = inconclusive; / = no result given; ! = a repeat was not active. In the library only some 3.3% were active in any assay of this set; here they are far more common.

SMILES	DRD3 agonist	LDHA inh	PI5P4Ka inh	PI4K2A inh	D3 antag
Cc1ccc(C)c(NC(=O)CSc2nc(C)cc(=O)[nH]2)c1	/	/	/	.	/
Cc1n[nH]c(=O)c2c(NC(=O)CSc3nnc(C4CC4)n3C3CC3)oc(C)c12	/	.	/	/	/
O=C1C=C(NC2=CC3OC(c4ccccc4)OCC3OC2=O)CCC1 (stereo not given)	.	.	.	.	-72.4
NS(=O)(=O)c1ccc(N=Nc2c(-c3ccccc3)[nH]n(-c3nc(-c4ccccc4)cs3)c2=O)cc1	.	.	?	.	-66
N#CC(C#N)=C1C=CC=CN1/C(=C\c1ccco1)C(=O)c1ccc(Br)cc1	.	.	.	.	-99
CCNC(=S)NS(=O)(=O)c1ccccc1	.	.	.	.	-57.9
COc1ccccc1OCCCCNCCO	.	.	/	.	.
CCc1nonc1NC(=O)c1oc2c(C)c(C)ccc2c1C	.	.	.	.	-52
COc1ccccc1-c1cc(C(=O)NCc2ccc(F)cc2)no1	.	.	/	.	?
COc1ccccc1N(C)S(=O)(=O)c1ccc(C(=O)NCC(c2ccco2)N2CCCCC2)cc1 (stereo not given)	.	.	.	.	?
CN(C)C(CNC(=O)c1cc(S(=O)(=O)N(C)c2ccc(F)cc2)ccc1Cl)c1cccs1 (stereo not given)	.	.	.	.	.
CCCCN(C(=O)c1ccccc1Cl)C(CC(C)C)c1nc2ccccc2[nH]1 (stereo not given)	48	.	.	.	.
COc1nccnc1NS(=O)(=O)c1ccc(N=Cc2c(C)[nH]n(-c3ccccc3)c2=O)cc1	.	.	.	.	?
CC1=CC(=O)C(C(C)C)=C/C1=N/OS(=O)(=O)c1ccccc1	.	.	.	.	-78.7
COc1ccccc1-n1c(C)cc(/C=C2/C(=N)N3C(=NC2=O)SN=C3S(C)(=O)=O)c1C	.	.	-50.6	.	.
CC(C)OCCCNC(=O)c1ccc(CN2CCc3ccccc3C2)cc1	.	.	.	.	-67
CC(C)OCCCNC(=O)c1ccc(Br)cc1	.	.	.	.	.
O=C(NC(=S)NC1CCCC1)c1ccccc1	.	.	.	.	.
CC(C)N1C(=O)C(O)(CC(=O)c2ccncc2)c2ccccc21 (stereo not given)	/	.	/	/	/
CN(C)c1nc(-c2ccccn2)nnc1-c1ccccc1	.	.	.	.	.
C(=C\c1nc2ccccc2[nH]1)/c1ccccc1	.	.	/	-55.4	.
OCC1(Cc2ccccc2Cl)CCN(C/C=C/c2ccccc2)CC1	.	.	.	.	-78
O=c1[nH]c(SCc2ccccc2Cl)nc2c1CCC2	.	.	/	.	.
CN(C)CCCNc1oc(COc2ccc(Br)cc2)nc1C#N	/	.	/	/	/
CCCn1c(-c2ccc(OC)cc2)nc2c(=O)n(C)c(=O)[nH]c21	.	.	-51.0	.	.
SMILES	DRD3 agonist	LDHA inh	PI5P4Ka inh	PI4K2A inh	D3 antag
C(=C\c1ccccc1)/CN1CCN(C(c2ccnc3ccccc23)c2nnnn2C2CCCCC2)CC1 (stereo not given)	.	.	.	.	?
O=C1CSC(=S)N1c1cccc(F)c1	.	.	.	.	.
Cn1c(=O)[nH]c(Nc2ccccc2)c([N+](=O)[O-])c1=O	.	.	-58.3	.	.
COc1ccc(/C=N/OCc2cccc(Br)c2)cc1OC	/	.	/	/	/
O=C(Nc1ccccc1C(=O)O)c1ccc(Br)c(S(=O)(=O)NCc2ccccc2)c1	38.9	.	.	.	.
N/C(Cc1ccc([N+](=O)[O-])cc1)=N\OC(=O)COc1ccccc1Cl	.	.	-59	.	.
O=C(Nc1ccc(Cl)cc1)Nc1ccc2c(c1)N1CCN=C1S2	.	.	.	.	.
CCNc1c(C(=O)O)ccc2c1C(=O)c1ccccc1C2=O	.	.	.	.	?
NC(=O)c1cccc(CN(CC2CCOC2)C2CC2)c1 (stereo not given)	/	.	/	/	/
CN(C)CCNc1nc2c(c(=O)[nH]c(=O)n2C)n1Cc1cccc(Br)c1	/	.	/	/	/
Cc1cc(Cl)ccc1NC(=O)c1ccccc1-c1ccccc1	/	.	/	/	/
COc1cnc(CSc2ncccn2)cc1OCC(=O)N1CCc2ccccc21	/	.	/	/	/
CCOc1cc(CNc2ccc(O)cc2)cc(Br)c1OCc1ccccc1	.	.	/	?	/
Cc1cccc(NC(=O)c2ccc(CN3CCc4ccccc4C3)cc2)c1C	.	.	.	.	-78
CC(C)C(O)(C#CCN1CCCCCC1)c1ccccc1 (stereo not given)	.	.	.	.	-60
Clc1ccc(SCCCN2CCCCC2)cc1	.	.	.	.	-80
CCCCOC(=O)COc1ccc2c(=O)c(Oc3ccc(OC)cc3)c(C(F)(F)F)oc2c1	/	.	/	/	/
Cc1cc(C(C)(C)C)cc(C)c1CC1=NCCN1	.	.	.	.	-79
FC(F)(F)c1ccc(Cl)c(N/N=C/c2ccc(Br)cc2)c1	/	.	/	/	/
Cc1ccccc1COn1nnc2ccc(S(=O)(=O)N3CCOCC3)cc21	.	.	.	.	-51.5
COc1ccc(C(=O)/C=C/Sc2nc3ccccc3o2)cc1	.	.	.	.	-105
CCCCCN1CCCCC(NC(=O)Cc2ccccc2)C1=O (stereo not given)	/	/	/	.	/
CC1CCCCN1C(=O)c1cccc(NC2=C(Cl)C(=O)N(Cc3ccccc3)C2=O)c1 (stereo not given)	.	.	.	.	.
Cc1ccc(C)c(S(=O)(=O)Nc2nc3ccccc3nc2Nc2ccccc2F)c1	/	.	/	/	/
C(=C\c1ccccc1)/CN1CCN(C(c2ccccc2)c2nnnn2C2CCCCC2)CC1 (stereo not given)	.	.	.	.	-91
SMILES	DRD3 agonist	LDHA inh	PI5P4Ka inh	PI4K2A inh	D3 antag
N#Cc1ccc(-c2ccc(OCCOc3ccccc3Cl)cc2)cc1	/	.	/	/	/
Cc1ccc(-c2nc(CC(=O)NCCc3ccccc3F)cs2)o1	/	-33	/	/	/
Cc1ccccc1N1CCN(CCc2nnc3n2CCCC3)CC1	35	/	/	.	/
CC(C)=CCC12Oc3cc(O)ccc3C1(O)Oc1cc(O)c([C@H]3C=C(C)CC(c4ccc(O)cc4O)[C@H]3C(=O)c3ccc(O)cc3O)c(O)c1C2=O (stereo not given in full)	.	.	-92	.	-52
COc1ccc(S(=O)(=O)N2c3ccc(Br)cc3C(C)=CC2(C)C)cc1	/	.	/	/	/
O=C(Cn1nc(Cc2cccnc2)c2ccccc2c1=O)Nc1ccc(F)c(Cl)c1	39	.	/	.	/
CCNC(=O)NC(=O)C(C)Sc1nc(NCC)c2ccccc2n1 (stereo not given)	/	.	/	/	/
CCOc1ccccc1N(CC(=O)OC)S(C)(=O)=O	.	.	/	.	-106.5
CCN(CC)S(=O)(=O)c1ccc(C(C)NCc2ccsc2)cc1 (stereo not given)	/	.	/	/	/
COc1cc(CN2CCc3ccc(NC(=O)CCc4ccccc4OC)cc3C2)ccc1O	.	.	.	.	-61.8
Cc1c(CC(=O)NCc2ccccc2Cl)c(=O)oc2c(C)c(O)ccc12	/	.	/	/	/
